# Measured values: PubChem BioAssay (EPA / NIEHS)
# Several values for one entry are separate records, joined by “and”; a condition that tells them apart may be missing. Equal values may be shown once. Inconclusive results are not listed. Where a structure was tested more than once in an assay, its records may differ in their call. Activity calls are given as the source filed them. How the source made its calls: active means hit-call score of the fitted dose curve at least 0.9, where 1 is the maximum; inconclusive means response in the unintended direction; inactive means score below 0.9.
# Target: Cellular tumor antigen p53 (Homo sapiens) (UniProt P04637)
# Sequence (P04637 whole entry, looked up): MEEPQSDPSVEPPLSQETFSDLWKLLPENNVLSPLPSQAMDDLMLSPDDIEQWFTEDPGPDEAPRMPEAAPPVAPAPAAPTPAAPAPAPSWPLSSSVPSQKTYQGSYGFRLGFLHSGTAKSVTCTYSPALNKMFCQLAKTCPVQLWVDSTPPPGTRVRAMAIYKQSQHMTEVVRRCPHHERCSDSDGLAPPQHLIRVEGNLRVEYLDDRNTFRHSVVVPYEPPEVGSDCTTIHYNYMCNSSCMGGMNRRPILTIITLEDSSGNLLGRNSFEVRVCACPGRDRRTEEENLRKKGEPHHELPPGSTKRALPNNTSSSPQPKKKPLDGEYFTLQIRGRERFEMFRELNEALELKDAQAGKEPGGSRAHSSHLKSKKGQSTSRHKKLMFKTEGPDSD
# Test: TOX21_p53_BLA_p5_ratio: Tox21 HCT-116 p53 Agonism Beta-lactamase Assay, Ratio, Phase 5 (AID 2283599)
# Source text: TOX21_p53_BLA_p5 is a cell-based, single-readout assay that uses HCT116, a human intestinal cell line, […] in a 1536-well plate.TOX21_p53_BLA_p5_ratio is an assay readout measuring reporter gene via receptor activity and designed using inducible reporter (beta lactamase induction) detected with GAL4 b-lactamase reporter gene. The signal is derived from the ratio of cleaved (ch2) to uncleaved (ch1) reporter gene substrate used as the measure of target activity.Data from the assay component TOX21_p53_BLA_p5_ratio was analyzed into 1 assay endpoint. This assay endpoint, TOX21_p53_BLA_p5_ratio, was analyzed in the positive analysis fitting direction relative to DMSO as the negative control and baseline of activity. Using a type of inducible reporter, gain-of-signal activity can be used to understand changes in the reporter gene as they relate to the gene TP53. Furthermore, this assay endpoint can be referred to as a primary readout, because this assay has produced multiple assay endpoints and this ratio serves a reporter gene function to understand target activity. To generalize the intended target to other relatable targets, this assay endpoint is annotated to the DNA binding intended target family, where the subfamily is tumor suppressor.
# Thawing Method: Place 14 mL of pre-warmed thaw medium into a 15 mL of conical tub. Remove the vial of cells to be thawed from liquid nitrogen and thaw rapidly by placing at 37C in a water bath with gentle agitation for 1-2 minutes. Decontaminate the vial by wiping with 70% ethanol before opening in a biological safety cabinet. Transfer the vial contents drop-wise into 14 mL of thaw medium in a sterile 15-mL conical tub. Centrifuge cells at 900 rpm for 4 minutes and resuspend in thaw medium. Transfer contents to the T75 tissue culture flask containing Thaw Medium and place flask in a humidified 37C/5% CO2 incubator. Switch to growth medium at first passage.Propagation Method: Aspirate medium, rinse once in DPBS, add 0.25% Trypsin/EDTA and swirl to coat the cell evenly. Add an equal volume of Growth Medium to inactivate Trypsin after 2-3 minutes incubation at 37C. Centrifuge cells at 900 rpm for 4 minutes and resuspend in growth medium. Cell should be passage or fed at least twice a week.Assay Protocol: Harvest cells from culture in growth medium and resuspend in assay medium. 2.2 Dispense 4000 cells/5 uL/well into 1536-well black/clear bottom plates using a Multidrop dispenser. After the cells were incubated at 37C for 5 hours, 23 nL of compounds dissolved in DMSO were transferred to the assay plate by a PinTool resulting in a 217-fold dilution. Incubate the plates for 16 hours at 37C, 5% CO2. Add 1 uL of 6X LiveBLAzer FRET B/G (CCF4-AM) Substrate Mixture to each well using a BioRAPTR dispenser and incubate the plates at room temperature for 2 hours. Measure fluorescence intensity at 460 and 530 nm emission and 405 nm excitation by an Envision detector. Data is expressed as the ratio of 460nm/530nm emissions. Add 4 uL of Cell-titer Glo to each well using BioRAPTR and incubate the plates at room temperature for 2 hours. Measure fluorescence intensity by a VewLux plate reader.
Structure (SMILES),outcome,AC50
Cc1ccccc1Cl,inactive,
CC(=O)Oc1ccccc1C(=O)O,inactive,
FC(F)(F)C(F)(F)C(F)(F)C(F)(F)C(F)(F)C(F)(F)CCI,inactive,
CCNc1cccc(C)c1,inactive,
CC(=O)OCCOCCOCCOC(C)=O,inactive,
CCCc1cc(=O)[nH]c(=S)[nH]1,inactive,
O=[N+]([O-])C(CO)(CO)CO,inactive,
C1CCC(SSC2CCCCC2)CC1,inactive,
COc1cc(/C=C/C(=O)CC(=O)/C=C/c2ccc(O)c(OC)c2)ccc1O,,14 µM (active) and 39.4 µM (active) and 7.67 µM (active)
OC[C@@H](O)[C@@H](O)[C@H](O)[C@H](O)CO,inactive,
O=C(O)CCCCC(=O)O,inactive,
O=C(N[C@@H](Cc1ccccc1)[C@@H](O)C(=O)N1C[C@@H](O)[C@@H](O)C1)c1cc2cc(Cl)ccc2[nH]1,inactive,
CN[C@H]1CC[C@@H](c2ccc(Cl)c(Cl)c2)c2ccc(S(N)(=O)=O)cc21,,82.5 µM (active)
COc1cc(C=O)ccc1O,inactive,
Cc1ccc(C)c(O)c1C,inactive,
Cc1c(C(=O)O)c(O)cc2c1C(=O)c1c(O)c([C@@H]3O[C@H](CO)[C@@H](O)[C@H](O)[C@H]3O)c(O)c(O)c1C2=O,inactive,
CC1=C(/C=C/C(C)=C/C=C/C(C)=C/CO)C(C)(C)CCC1,inactive,86.4 µM (active)
O=C(OCCCCCOC(=O)c1ccccc1)c1ccccc1,inactive,
CC1(C)NC(=O)NC1=O,inactive,

Structure (SMILES),outcome,AC50
CC=Cc1ccc(O)c(OC)c1,inactive,
COc1ccc2c(c1)c(CC(=O)O)c(C)n2C(=O)c1ccc(Cl)cc1,inactive,
NCCO,inactive,
CC(=O)C(C)=CC1C(C)=CCCC1(C)C (stereo not given),inactive,
CCCCCCCCCCCCCO,inactive,
O=C(O)Cc1ccccc1Nc1c(Cl)cccc1Cl,inactive,86.4 µM (active)
NCC1(Cc2noc(=O)[nH]2)CCCCC1,inactive,
Cc1nc(-c2ccc3c(c2)CCN(CCC2CCC(NC(=O)/C=C/c4ccc(F)cc4)CC2)CC3)no1 (stereo not given),,37.9 µM (active)
COc1cccc2c1C(=O)c1c(O)c3c(c(O)c1C2=O)C[C@@](O)(C(=O)CO)C[C@@H]3O[C@H]1C[C@H](N)[C@H](O)[C@H](C)O1,,238 nM (active) and 422 nM (active)
Cc1ccc(Cl)cc1,inactive,
Nc1ccc2c(c1)C(=O)c1ccccc1C2=O,inactive,
O=c1[nH]cc(F)c(=O)[nH]1,,3.72 µM (active) and 3.09 µM (active) and 4.2 µM (active)
Oc1ccc2ccccc2c1N=Nc1ccccc1,inactive,
CCOc1ccc2c(c1)C(C)=CC(C)(C)N2,inactive,67.7 µM (active)
Cc1cccc([N+](=O)[O-])c1C,inactive,
C=CCOC(=O)c1ccccc1C(=O)OCC=C,inactive,
NS(=O)(=O)c1cc2c(cc1Cl)NCNS2(=O)=O,inactive,
CC(C)c1ccc(C(=O)N=C(N)N)cc1S(C)(=O)=O,inactive,
